Source: publication doi:10.1101/2023.07.10.548322

biological target: alpha-synuclein (aSyn) WT (human, UniProt P37840 1-140); assay: RNA Bind-n-Seq; conditions: ssRNA

Compared with GAGGUGGUAGGG, UGGGGGGAGAAG is lower in binding signal: 57.4 enrichment score for the first, 41.1 enrichment score for the second.

UGGAUGGCGGGG and GUGCGGGGGGGC are the same in binding signal: 43.8 enrichment score for the first, 43.8 enrichment score for the second.

Going from GGUGGUUUGUGG to CGGAGGUGGGUG, the binding signal falls from 43.8 enrichment score to 41.1 enrichment score.

Going from GCGGGAUGGGGG to UUGGGUGGAGGG, the binding signal rises from 43.8 enrichment score to 46.4 enrichment score.

Compared with AGUGGGUGUGGA, GUGGGGAGGAAG is lower in binding signal: 49.1 enrichment score for the first, 46.4 enrichment score for the second.

Going from AGGGUGGCGGUG to GGAUGGUUGGUG, the binding signal rises from 49.1 enrichment score to 54.6 enrichment score.

First: GUGUGGCGGAGG
Second: GAGGUGGAGGGU
The binding signal of the first is lower: 46.4 enrichment score for the first, 57.4 enrichment score for the second.

Compared with GGCGGUUGUUGG, GGUGGGUUUGGG is higher in binding signal: 46.4 enrichment score for the first, 65.9 enrichment score for the second.

Going from GGAGGUGGUGGA to GUGGGGGUGGAU, the binding signal rises from 46.4 enrichment score to 60.2 enrichment score.

Going from UGAGUGGGUGGU to AUGGGGUGGGCG, the binding signal falls from 43.8 enrichment score to 41.1 enrichment score.

Compared with GGCGAAGGGAGG, AGGGGGAUGUGG is higher in binding signal: 49.1 enrichment score for the first, 54.6 enrichment score for the second.

First: GGGGAUGGUAGG
Second: GGGGGGAUUGGG
The binding signal of the first is lower: 43.8 enrichment score for the first, 57.4 enrichment score for the second.

Compared with GUGGGGAAGGGU, GGAGGUGGUGCG is lower in binding signal: 49.1 enrichment score for the first, 41.1 enrichment score for the second.

GGGCUGGGAGUG and GGAGGCAGUGGG are the same in binding signal: 41.1 enrichment score for the first, 41.1 enrichment score for the second.

GAGUGGGUGGGA and UGGGUGGGAAGG are the same in binding signal: 43.8 enrichment score for the first, 43.8 enrichment score for the second.

First: GGUGUGGGUGUG
Second: GGGGAGUGGAUG
The binding signal of the first is higher: 51.8 enrichment score for the first, 49.1 enrichment score for the second.

First: GGGGGUGGUGUU
Second: GGUUGGGAGCGG
The binding signal of the first is higher: 49.1 enrichment score for the first, 43.8 enrichment score for the second.
